Assay outcomes as filed in PubChem.
BoNT-A LC inh2: inhibitors of Botulinum neurotoxin A light chain protease; multiplex microsphere protease substrate cleavage, flow cytometry; inhibition, % at 10 µM; 360,000 tested, 0.17% active
Bead autofluor: flagged as autofluorescent in microsphere protease counterscreen | compound autofluorescence counterscreen, microsphere flow cytometry; active compounds read high | fluorescence intensity (no concentration beside the values) | 360,000 tested, 3.1% active; in the data active = fluorescence intensity above about 16000; inconclusive = no clear call, values can overlap the other calls
MazF activator: activators of E. coli MazEF toxin-antitoxin RNase | P0AE70 | FAM/BHQ RNA-DNA oligo cleavage fluorescence, 5 h | activation, % at 20 µM | 350,000 tested, 0.32% active | AID 504720; in the data active = activation above about 50%
Target sequence (P0AE70 whole entry, looked up): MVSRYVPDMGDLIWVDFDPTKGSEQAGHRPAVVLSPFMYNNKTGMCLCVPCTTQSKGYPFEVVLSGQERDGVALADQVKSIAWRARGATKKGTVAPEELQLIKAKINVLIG
BoNT F protease: inhibitors of Botulinum neurotoxin F light chain protease | Multiplex microsphere protease cleavage assay, flow cytometry | inhibition, % at 10 µM | 360,000 tested, 0.22% active | AID 588497; in the data active = inhibition above about 35%, passing the limit was not always enough; inconclusive = no clear call, values can overlap the other calls
PfHsp40 rescue: restores yeast growth despite PfHsp40 toxicity; S. cerevisiae expressing PfHsp40, growth rescue, ATP luminescence; growth rescue, % at 12.5 µM; 340,000 tested, 0.68% active; AID 504582; in the data active = growth rescue above about 28%, passing the limit was not always enough; inconclusive = no clear call, values can overlap the other calls;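 also: yeast W303a lacking pdr1 and pdr3 grown in galactose medium; growth measured after three days at 30 °C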
Anthrax LF prot: anthrax lethal factor protease inhibition | P15917 | multiplex microsphere protease cleavage assay, LF | inhibition, % at 10 µM | 360,000 tested, 0.12% active | AID 588501
Each line names hits and unclear results; the compound was inactive in the other large screens. Hits are enriched below; roughly 4.3% of the tested compounds scored in any of these assays. Rule as the data show it, unless noted: active = inhibition above about 30%; inconclusive = no clear call, values can overlap the other calls; inactive = below that.

CCc1cccc(N=c2c([N+](=O)[O-])nn(-c3ccc(Cl)cc3)n2O)c1	Bead autofluor 22799
Cc1cc(C(=O)CN2C(=O)c3ccccc3C2=O)c(C)n1Cc1cccs1	Bead autofluor 24091, MazF activator 68
C=CCn1c(O)c(C(C)=NCc2ccco2)c(=O)[nH]c1=O	Bead autofluor 21930
COc1ccc(N2C(=O)CC(SCCc3nc4ccccc4[nH]3)C2=O)cc1 (stereo not drawn)	Bead autofluor 19552
CCOC(=O)C1=NNC(=O)C1	none
CCOC(=O)C1=C(N)N(c2ccccc2Oc2ccccc2)C(=O)C1	none
Cc1ccc(N=Cc2nc(/C=C/c3cccc([N+](=O)[O-])c3)oc2O)cc1	BoNT-A LC inh2 inconclusive, Bead autofluor 22530
O=C(Nc1nnc([C@@H]2C[C@H](O)[C@@H](CO)O2)s1)Nc1cccc(Cl)c1Cl	none (no result: MazF activator, PfHsp40 rescue)
CCCOC(=O)c1ccc(NC(=O)CCC(=O)OCC)cc1	Bead autofluor 21063
CC(C)(Oc1ccc(Cl)cc1)C(=O)OCC(=O)Nc1ncc(Cl)cc1Cl	Bead autofluor 22776
CC1=C(C)/C(=N\OS(=O)(=O)c2ccccc2)C=CC1=O	PfHsp40 rescue 637
COC(=O)c1c(NC(=O)CSc2nnnn2-c2ccccc2)sc2c1CCC(C)C2 (stereo not drawn)	none
O=C(C1CCN(c2ccc(N3CCOCC3)nn2)CC1)N1CCN(c2ccc(F)cc2)CC1	Bead autofluor 22313
CCOC(=O)COn1c(=O)c(-c2ccc(OC)cc2)[n+]([O-])c2ccccc21	none
O=C(Cc1cccc(NC(=O)C2CCN(C(=O)C3CCCC3)CC2)c1)Nc1cccc(C(=O)N2CCOCC2)c1	none
CC(C)(C)c1ccc(OCC(=O)NNC(=S)NC(=O)c2ccccc2[N+](=O)[O-])c(Br)c1	PfHsp40 rescue inconclusive
O=C(COC(=O)CCC(=O)c1ccc(F)cc1)Nc1ccc(Cl)cn1	Bead autofluor inconclusive, BoNT F protease inconclusive
O=C(NC1CC1)C1CCN(Cc2cnn(-c3ccccc3)c2-n2cccc2)CC1	Bead autofluor 23345
COc1ccc2oc(C(=O)N3CCCc4ccccc43)c(C)c2c1	Bead autofluor inconclusive
Oc1c(C(Nc2ccccn2)c2ccccn2)ccc2cccnc12 (stereo not drawn)	PfHsp40 rescue 63
Cc1cc(NC(=O)c2cc3ccccc3oc2=O)no1	none
CSCc1cc(N(C)c2ccccc2)nc(-c2ccccn2)n1	PfHsp40 rescue 110.6
COc1ccc(NC(=O)c2oc3ccccc3c2NC(=O)C2CC2)cc1	Bead autofluor 20675
O=C(CSc1nnc(-c2cccnc2)n1Cc1ccco1)Nc1cccc(O)c1	none
COc1ccc(-c2ccc3c(c2)C2CC3CCN2Cc2ccc(OC(F)(F)F)cc2)cc1 (stereo not drawn)	none
COc1cccc(/C=C2\SC(=S)N(NS(=O)(=O)c3ccccc3)C2=O)c1OC	none
O=C(NCc1ccc2c(c1)OCO2)C1CCCN1S(=O)(=O)c1ccc(Cl)cc1 (stereo not drawn)	none
CCn1c(SCC(=O)OC)nnc1-c1c[nH]c2ccccc12	none
CCCCn1cnc2cc(NCc3ccncc3)ccc21	Bead autofluor 19414
COC(=O)[C@H](Cc1ccccc1)NC(=O)C1(OC(C)=O)CC(OC(C)=O)C(OC(C)=O)C(OC(C)=O)C1 (stereo partly drawn)	none
Cc1cc(S(=O)(=O)N2CCCCC2)c(C)s1	none
Cc1cccc(N(CC(=O)N2CCc3ccccc3C2)S(C)(=O)=O)c1C	none
CCn1c(SCC(=O)NCc2ccco2)nnc1-c1cccs1	BoNT-A LC inh2 inconclusive, Bead autofluor 19582
O=C1CC2CCCC(C1)S2=O (stereo not drawn)	none (no result: PfHsp40 rescue)
Cc1cc(=O)oc(C)c1C(=O)NCCCN1C(C)CCCC1C (stereo not drawn)	Bead autofluor 24271
Cc1ccc(C(=O)O/N=C(\N)c2cccc([N+](=O)[O-])c2)cc1	Bead autofluor 19951
Cc1cc(C(=O)OCC(=O)NC2CCCC(C)C2C)c(C)o1 (stereo not drawn)	PfHsp40 rescue 61.9
COc1cccc(C(O)c2ncc(-c3ccccc3OC)[nH]2)c1 (stereo not drawn)	none (no result: MazF activator, PfHsp40 rescue)
Cc1ccc(C2CC(=O)Nc3sc(C(N)=O)c(N)c32)cc1 (stereo not drawn)	Bead autofluor 21762
Cc1ccc(OCc2ccc(C(=O)Nc3cc(C)on3)o2)c([N+](=O)[O-])c1	Bead autofluor inconclusive
COc1ccc(OC)c(S(=O)(=O)CC(O)COc2ccccc2Cl)c1 (stereo not drawn)	none
CC(C)CCn1c(=O)c(C(=O)Nc2ccccc2S(N)(=O)=O)c(O)c2ccccc21	Bead autofluor 22781
COc1ccc2c(c1)CCC1C2=NN(/C(C)=C\C(C)=O)C1c1ccc(F)cc1 (stereo not drawn)	BoNT-A LC inh2 inconclusive, Bead autofluor 34486, BoNT F protease inconclusive, Anthrax LF prot inconclusive
COc1ccccc1-n1cc([C@@H]2C[C@H]3CN(c4ccccc4)C(=O)[C@]34CCCN24)cn1	BoNT-A LC inh2 inconclusive, Bead autofluor 28945, BoNT F protease inconclusive, Anthrax LF prot inconclusive
FC(F)(F)c1nnc2sc(-c3ccncc3)nn12	BoNT-A LC inh2 inconclusive, Bead autofluor 19007
COc1cccc(-c2cc(C(=O)Nc3c(C)nn(Cc4ccccc4C)c3C)no2)c1	Bead autofluor 19715
CCCCCCN1C[C@@H](n2cc(-c3ccc(F)cc3)nn2)[C@H](O)C[C@@H]1c1ccccc1	none (no result: PfHsp40 rescue)
Cc1ccc(Oc2nsnc2N2CCOCC2)cc1	Bead autofluor 20142
O=C(COC(=O)Cc1cccs1)NCC(=O)Nc1ccc(F)cc1	none
Cc1ccc2cc(C(c3nnnn3C3CCCC3)N(Cc3ccco3)Cc3cccs3)c(=O)[nH]c2c1 (stereo not drawn)	Bead autofluor 24754
O=C(COC(=O)CC12CC3CC(CC(C3)C1)C2)Nc1ncc(Cl)cc1Cl	Bead autofluor 24856
CC(C)Oc1cccc(C(=O)NC(=S)Nc2ccc(Cl)c(C(=O)O)c2)c1	Bead autofluor 23433
N#Cc1cc2c(nc1SCC(=O)Nc1cc(Cl)ccc1Cl)C1CCN2CC1	BoNT-A LC inh2 inconclusive, Bead autofluor 20370
O=C(COc1ccc(Cl)cc1Cl)N1CCN(c2ccccn2)CC1	none
O=C1/C(=C/c2ccc(O)cc2)SC(=S)N1CC1CCCO1 (stereo not drawn)	none
Cc1c(NC(=O)Nc2ccc(Cl)cc2)c(=O)n(-c2ccccc2)n1C	none
O=C(COC(=O)c1ccccc1NS(=O)(=O)c1cccs1)NC1CCCCC1	BoNT F protease 45.1
CSc1nc(SCC(=O)NC(c2ccccc2)c2ccccc2)c2c3c(sc2n1)CN(C)CC3	Bead autofluor 16363
CCOc1ccc(C(=O)N/N=C/c2ccc(-c3ccc(S(=O)(=O)Nc4ncccn4)cc3)o2)cc1	Bead autofluor 22776
Cc1[nH]c2ccccc2c1C(=O)C(=O)NCc1cccs1	none
O=C(NCCN1CCN(Cc2ccccc2Cl)CC1)Nc1ccccc1	Bead autofluor 23034
Cc1ccc(C2=Nc3ccc(Br)cc3C(c3ccncc3)=NN2)cc1	none
Cc1ccnc(NC(=O)c2ccc(Cl)s2)c1	none
CCN(CC(=O)Nc1ccc(OC)cc1)C(=O)c1cccc(S(=O)(=O)N2CCN(c3ccccc3)CC2)c1	none (no result: PfHsp40 rescue)
NS(=O)(=O)c1ccc(NC=C2C(=O)OC3(CCCCC3)OC2=O)cc1	Bead autofluor 16483
CCC(C)c1ccccc1NC(=S)Nc1cccnc1 (stereo not drawn)	none
